High-throughput results as filed in PubChem BioAssay.
Insulin prom up: insulin promoter activators in MIN6 cells, imaging, high-content screening, mouse beta cells | MIN6 insulin promoter-GFP reporter; hits give high values | 190,000 compounds, 0.3% hits | z-score at 5 µM | AID 1625, 2009;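 active means z-score above 3 at 5 µM with at least 500 cells counted in the well; inconclusive means wells under 500 cells, flagged as cytotoxic or low count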
HSV replic up: enhancers of HSV replication in host cells, fold increase, host cell viability. HSV replication augmentation in cells. maximum fold increase. 220,000 compounds, 0.005% hits. AID 1956, 2009; in the data active means maximum fold increase above about 1.5; inconclusive means no clear call, values can overlap the other calls; tested in PC3 cells
ROMK primary: ROMK potassium channel modulators, primary screen, cell-based, thallium flux, MLSMR library; ATP-sensitive inward rectifier potassium channel 1 (Homo sapiens), P48048; Tet-inducible ROMK, thallium flux fluorescence; actives lie on both sides; B-score at 10 µM; 130,000 compounds, 2% hits;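 active means signal ratio slope over the read window, or its plate-corrected B-score, at least 3 SD from the plate mean, either direction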;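 further: B-score of the F/F0 ratio slope over 7 to 12 s after thallium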
Target sequence (P48048 whole entry, looked up): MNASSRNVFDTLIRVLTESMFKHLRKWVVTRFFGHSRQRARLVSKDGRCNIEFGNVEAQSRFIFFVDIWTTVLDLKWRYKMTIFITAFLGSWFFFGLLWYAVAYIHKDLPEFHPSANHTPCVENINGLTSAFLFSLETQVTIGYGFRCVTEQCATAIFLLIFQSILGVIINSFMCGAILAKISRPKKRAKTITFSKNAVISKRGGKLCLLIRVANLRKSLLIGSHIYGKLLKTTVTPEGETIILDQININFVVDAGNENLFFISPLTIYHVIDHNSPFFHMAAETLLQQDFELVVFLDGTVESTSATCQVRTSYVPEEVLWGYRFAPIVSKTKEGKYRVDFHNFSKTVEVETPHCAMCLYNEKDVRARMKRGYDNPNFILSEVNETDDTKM
INS promoter inh: inhibitors of insulin promoter-driven GFP, primary screen, imaging, TRM-6 cells (human fetal islet line), eGFP reporter, cell count; reporter expression induced with tamoxifen; 130,000 compounds, 0.9% hits; inhibition, % at 2 µM;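 active means inhibition above the mean plus 3 SD, with well images judged a real hit on visual review, cut at about 60% in these data, passing the limit was not always enough; inconclusive means inhibition over the cutoff but images rejected on review; inactive means inhibition not above the cutoff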
Tb hexokinase: Trypanosoma brucei hexokinase 1 inhibitors, primary screen, biochemical, G6PDH-coupled NADH absorbance, MLSCN library. hexokinase 1 [Trypanosoma brucei]. recombinant TbHK1, G6PDH-coupled NADH A340. inhibition, % at 10 µM. 220,000 compounds, 0.11% hits. AID 1430, 2008;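 active means inhibition of 50% or more in the single-dose primary screen; inactive means inhibition below 50%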
Hits are given with their value; . = inactive; ? = inconclusive; / = no result shown. Many of the other results were omitted from the sample, so hits are more common in it than they were.

SMILES	Insulin prom up	HSV replic up	ROMK primary	INS promoter inh	Tb hexokinase
O=C(CC12CC3CC(CC(C3)C1)C2)Nc1ccccc1N1CCOCC1	.	.	.	.	.
Cc1cccc(C(C)(C)C)c1OCCn1ccnc1	/	.	/	89.0	.
Cc1ccccc1Cn1ccc(NC(=O)c2nn(C)cc2[N+](=O)[O-])n1	/	.	.	85	.
Cc1ccc(S(=O)(=O)N/N=C/c2ccc(OCC(=O)NC(C)C)cc2)cc1	/	.	/	.	.
O=C(CCSc1ccccc1)N1CCCC1	.	.	.	.	.
CC(C)CN1C(=O)/C(=C/c2c(N3CCc4ccccc4C3)nc3ccccn3c2=O)SC1=S	16.9	?	.	/	.
O=C(Cc1c(O)c2ccccc2[nH]c1=O)NCc1ccccc1F	.	.	/	.	54.1
CCCCc1cc(=O)oc2c(C)c(OCc3nn[nH]n3)ccc12	.	.	/	/	.
CC(C)CSc1nnc(N)s1	.	.	/	.	.
CCCN(C(=O)c1cc2c(s1)CCC2)c1c(N)n(Cc2ccccc2)c(=O)[nH]c1=O	.	.	/	/	.
CCCc1nn(CCc2ccccn2)c(N)c1CC	/	.	.	69	.
CCOc1ccc(CNC(=O)CCS(=O)(=O)Cc2cccc(Cl)c2)cc1OC	/	.	.	.	.
N#C/C(=C\c1ccc(-c2ccc(S(=O)(=O)N3CCOCC3)cc2)o1)C(=O)NC1CC1	.	.	.	61.5	.
Cc1cc(NC(=O)Nc2cccc(C)c2C)no1	.	.	.	.	.
Fc1cccc(F)c1CSc1nc2ccccc2[nH]1	.	.	.	75	.
O=C(NNC(=O)C1CCN(c2ncccn2)CC1)c1ccncc1	.	.	.	/	.
C=CCNc1nnc(Sc2ncccc2[N+](=O)[O-])s1	.	/	.	92.9	.
CN(C)c1ccc(/C=N/NC(=O)CN(c2ccccc2Cl)S(C)(=O)=O)cc1Br	3.57	.	/	.	.
CC(C)=NNc1nc2c(c(=O)n(C)c(=O)n2C)n1CCc1ccccc1	4.2	.	.	/	.
COCCNC(=S)N/N=C(\C)c1ccc2cc(OC)ccc2c1	3.43	.	.	.	.
S=C(NC1CC2CCC1C2)N1CCN(c2cccc(Cl)c2)CC1 (stereo not given)	.	.	.	/	.
CNC(=S)Nc1sc2c(c1C(=O)OC)CCC2	.	.	6.3	/	.
Cc1ccccc1N1C(=O)C2ON(c3ccccc3)C(c3cccnc3)C2C1=O (stereo not given)	.	.	.	/	.
Cc1ccc(-c2n[nH]c(=S)n2/N=C/c2c(C)[nH]n(-c3ccccc3)c2=O)cc1	/	.	.	.	.
COC(=O)CC1=NN(c2nc3ccccc3s2)C(=O)/C1=C/N(C)C	.	.	.	.	.
SMILES	Insulin prom up	HSV replic up	ROMK primary	INS promoter inh	Tb hexokinase
COc1ccc2ccccc2c1C(=O)/C=C\c1ccoc1	.	.	.	78.6	.
COc1ccc(C2C(C(=O)c3ccccc3)=C(C)Nc3nc4ccccc4n32)c(OC)c1 (stereo not given)	3.79	/	.	.	.
O=C(c1ccccc1)c1ccc2nc[nH]c2c1	.	.	/	94.6	.
Cc1cc(C(=O)Nc2sc3c(c2C#N)CCCC3)no1	/	.	3.6	/	.
COC(=O)c1ccc(COC(=O)CNS(=O)(=O)c2ccc(C)cc2)cc1	.	.	.	73.0	.
C#CCSc1nc2ccccc2n1C(=O)c1ccc(S(=O)(=O)N2CCCCC2)cc1	.	.	.	76.0	.
CCN(CCNC(=O)C1CCCN(S(=O)(=O)CC)C1)c1ccccc1 (stereo not given)	3.08	.	.	.	.
CC(=O)OC(C(=O)NCc1ccco1)c1ccncc1 (stereo not given)	/	.	.	.	.
CC(=O)C(=Nc1ccccc1Cl)NNc1ccc(Cl)cc1	.	.	.	75	.
c1ccc(NCc2nc(-c3ccccc3)no2)cc1	.	.	/	80	.
Cc1nonc1CN(C)C(=O)CC1C(=O)NCCN1Cc1cccc(C(F)(F)F)c1 (stereo not given)	.	.	.	.	.
COCCn1c(=O)sc2ccccc2c1=O	.	.	.	.	.
Cc1ccc(NC(=O)CCC(=O)NNC(=S)Nc2ccccc2)c(C)c1	.	.	/	.	.
COC(=O)c1cc(NC(=O)c2ccccc2)c(=O)oc1/C=C/Nc1ccc(Oc2ccccc2)cc1	/	?	-4.5	.	.
O=C(NCCCc1nc2ccccc2[nH]1)c1cccs1	.	.	.	/	.
O=C(COc1ccc(Cl)cc1)NCc1nnc(SCC(=O)NC2CCCCC2)o1	3.3	.	.	.	.
